Screens from PubChem.
GPR151 activ: activators of human GPR151, primary screen, cell-based, PathHunter beta-arrestin, luminescence. AID 1508602, 2020. activation, % at 11.2 µM. 1% of 650,000 active. PathHunter beta-arrestin GPR151 cells; in the data active = activation above about 4.9%;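 also: 0% = median of compound wells and 100% = cells with positive control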
TEAD-YAP block: TEAD-YAP interaction inhibition, primary screen, TEAD-YAP interaction inhibitor project, luminescence, HEK-TIYL cells | AID 1259422, 2018 | inhibition, % at 9.12 µM | TEAD-Gal4/YAP UAS-luciferase luminescence | 1.4% of 640,000 active; in the data active = inhibition above about 32%;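 also: 0% = median of test compound wells and 100% = reference inhibitor wells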
FBW7 activator: FBW7 E3 ligase activators, primary screen, biochemical, AlphaScreen, human; 0.13% of 650,000 active; AlphaScreen FBW7–phospho-cyclin E peptide binding, activator screen; F-box/WD repeat-containing protein 7 (Homo sapiens), Q969H0; normalized activity (activation), % at 26.1 µM; in the data active = normalized activity above about 1.9%;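 also: purified mutant Fbw7 with reduced substrate affinity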
MITF primary: MITF inhibitors, primary screen, biochemical, AlphaScreen, human. Microphthalmia-associated transcription factor (Homo sapiens), O75030. AlphaScreen MITF homodimerization, bead proximity signal. inhibition, % at 2.6 µM. 0.91% of 650,000 active. AID 1259374, 2018; in the data active = inhibition above about 50%;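 also: 0% = vehicle wells with protein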
Target sequence (O75030 whole entry, looked up): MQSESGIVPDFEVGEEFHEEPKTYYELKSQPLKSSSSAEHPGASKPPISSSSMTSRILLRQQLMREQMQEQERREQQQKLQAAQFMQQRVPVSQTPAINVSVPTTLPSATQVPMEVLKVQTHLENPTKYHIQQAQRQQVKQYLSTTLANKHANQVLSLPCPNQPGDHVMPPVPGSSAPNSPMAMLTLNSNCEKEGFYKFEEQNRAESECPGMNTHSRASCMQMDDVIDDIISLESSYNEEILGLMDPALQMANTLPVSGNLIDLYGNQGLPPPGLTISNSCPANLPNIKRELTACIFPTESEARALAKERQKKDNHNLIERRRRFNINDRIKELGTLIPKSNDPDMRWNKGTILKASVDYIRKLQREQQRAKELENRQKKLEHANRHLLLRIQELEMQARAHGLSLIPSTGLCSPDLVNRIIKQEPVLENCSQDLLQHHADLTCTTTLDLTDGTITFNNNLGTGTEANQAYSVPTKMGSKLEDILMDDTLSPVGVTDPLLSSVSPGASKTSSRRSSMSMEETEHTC
Starred values were filed as active, the others as inactive; i = inactive. Hits are enriched below; roughly 3.4% of the tested compounds scored in any of these assays.

SMILES	GPR151 activ	TEAD-YAP block	FBW7 activator	MITF primary
CCOc1ccc(C2C(C(=O)OCCSCC)=C(C)NC3=C2C(=O)C(C(=O)OC)C(C)C3)cc1 (configuration not stated)	-1.3	12.1	0.7	6.7
COc1ccc2c(c1OC)C(=O)OC2CC(=O)c1ccccc1O (configuration not stated)	-0.7	1.9	-0.1	9.8
CC(=O)NC(c1ccccc1)c1cc(Cl)c2cccnc2c1O (configuration not stated)	0.5	75.6*	-0.3	62.9*
CCc1ccc(S(=O)(=O)N(C(C)=O)c2ccc3oc(C)c(C(=O)OC)c3c2)cc1	0.9	48.8*	0.0	1.3
Cc1nc(C)n(-c2ccc(Nc3cc(-c4nn(-c5ccc(N(C)C)cc5)cc4-c4ccccc4)ccn3)cc2)n1	1.1	-12.8	-0.1	1.9
O=C(NCCC1=CCCCC1)c1ccc2nc(-c3ccccc3)c(-c3ccccc3)nc2c1	1.5	-6.1	0.1	2.9
O=[N+]([O-])c1cc(CN2CCCCC2)c(O)c2ncccc12	-1.5	4.2	-0.9	73.0*
O=C1CCCN1CCCNc1nc(-c2ccccc2)nc2c1ncn2-c1ccccc1	3.4	32.5*	-0.1	2.0
Fc1cc(-c2ccnc(Nc3cccc(CN4CCOCC4)c3)n2)cc(N2CCOCC2)c1	-1.2	53.0*	-0.2	3.3
CN1CCN(c2ccc(-c3nc(NCCO)c4ncn(-c5ccsc5)c4n3)cc2)CC1	-1.1	86.9*	0.0	11.7
O=C(/C=C/c1ccccc1)N1CCCc2ccccc21	2.0	-27.4	0.0	3.2
Cc1ccc2c(c1)-c1onc(C(=O)Nc3nccs3)c1CO2	-2.0	13.9	0.6	8.4
CSc1nsc(SCC(=O)NC2CCCCC2)n1	1.3	-23.2	0.7	21.4
O=C(NCCc1ccccc1)c1ccc(OC2CCN(C(=O)C3=CCCC3)CC2)cc1	2.2	64.8*	-0.1	-3.8
Cn1ncc(-c2ccnc(Nc3ccc(-n4cnc(N5CCOCC5)n4)cc3)c2)c1NC(=O)Cc1ccccc1	1.1	42.1*	-0.6	-2.5
COc1ccc(C)cc1NC(=O)CC(C)=O	0.8	16.1	0.1	5.4
CCCN(C(=O)CCl)C1CCS(=O)(=O)C1 (configuration not stated)	0.0	50.3*	-0.1	4.7
C/C(CC(=O)Nc1ccccc1C#N)=N\NC(=O)c1ccncc1	0.7	5.7	1.9*	8.7
O=C1C=CC(=NS(=O)(=O)c2ccc(C(=O)O)cc2)C=C1	0.3	6.6	0.1	55.6*
CC(=O)Oc1ccc(-c2nc3ccc(C)cc3s2)cc1	-6.2	97.9*	0.1	1.4
COc1ccc([N+](=O)[O-])cc1N(CC(O)CN1C(=O)NC(C)(C)C1=O)S(=O)(=O)c1ccc(C)cc1 (configuration not stated)	-1.6	6.8	0.3	12.3
COc1ccc(N2CCN(C(C)CC(=O)O)CC2)cc1 (configuration not stated)	-0.4	-7.2	-0.2	71.6*
COc1ccc(-c2c(Nc3ccc(C)c(F)c3)c(=O)c2=O)cc1	-1.0	-10.8	0.7	78.5*
Nc1ccc2nc(-c3ccc([N+](=O)[O-])cc3)[nH]c2c1	-4.7	-13.2	0.1	3.1
O=C(N/N=C/c1ccc(Br)cc1)C1COc2ccccc2O1 (configuration not stated)	-0.5	36.8*	0.0	-4.8
SMILES	GPR151 activ	TEAD-YAP block	FBW7 activator	MITF primary
Cc1c(-c2ccc(Cl)cc2Cl)nc2ccccc2c1C(=O)Nc1ccc(F)c([N+](=O)[O-])c1	0.7	10.2	-0.1	19.4
COc1ccc(S(=O)(=O)NC2CCS(=O)(=O)C2)cc1[N+](=O)[O-] (configuration not stated)	0.0	-2.4	-0.1	-1.8
COc1ncccc1C1(O)CC2CCC(C1)N2C(=O)c1csc2c1CCCC2 (configuration not stated)	0.1	3.4	0.2	12.1
COc1cccc(N2CCN(c3cc(C)nc4ncnn34)CC2)c1	-0.7	13.6	0.0	0.1
Cc1ccc(/C=C2\CS/C(=C\c3ccc(C)o3)C2=O)o1	1.0	-8.9	-0.7	66.8*
N#Cc1cccc(Cn2c(-c3nonc3N)nc3ccccc32)c1	-0.8	48.1*	0.1	15.3
Cc1ccc(C(=O)c2oc3ccc4c(C)cc(=O)oc4c3c2-c2ccccc2)cc1	-1.5	62.1*	-0.1	-5.4
COCc1c(C(=O)N/N=C/c2cc(Cl)ccc2O)nnn1-c1nonc1N	0.1	60.9*	-0.1	38.0
NC(=O)c1ccc(NC(=O)Cn2cc(S(=O)(=O)Cc3ccccc3)c3ccccc32)cc1	-0.1	-3.8	0.2	7.5
COc1ccc(-c2nc(NCCc3ccc(O)cc3)c3ncn(-c4ccccc4)c3n2)cn1	4.4	47.4*	0.0	-4.1
COc1cc(-c2cc(N)n(S(=O)(=O)c3ccc(C)cc3)n2)cc(OC)c1OC	-0.6	4.7	-0.2	-5.0
CC(C)COC(=O)c1ccc(NC(=O)c2ccncc2)cc1	0.5	32.6*	-0.4	7.5
Nc1cccc(-c2cc(NCc3cccc(C(F)(F)F)c3)nc(N)n2)c1	1.3	43.8*	-0.1	-11.1
CC1CCCC(C)N1C(=C(Cl)Cl)C(=C1NCCN1)[N+](=O)[O-] (configuration not stated)	-1.3	-3.4	0.1	8.8
O=S1(=O)CCC(NC(=S)Nc2ccc(OC(F)F)cc2)C1 (configuration not stated)	-0.2	40.7*	-0.2	-7.8
Cc1ccc2c(c1)C1(NN=C(c3ccccc3O)S1)C(=O)N2 (configuration not stated)	-0.3	53.8*	0.0	2.7
COc1nc(NCC(C)C)nc(Oc2ccc(=O)n(-c3ccccc3)n2)n1	0.4	5.5	2.4*	3.4
COc1ccc(C(=O)NCc2cccc3ccccc23)c(OC)n1	1.4	1.3	-0.1	-0.8
CN=c1scc(-c2ccccc2Br)n1/N=C/c1ccc[nH]1	-2.0	88.2*	0.0	-4.8
COc1cccc(/C=c2\sc3nc(=O)c(Cc4ccccc4)nn3c2=O)c1OC	0.9	14.9	0.4	i
COc1ccc(NC(=O)c2cc(Br)ccc2Cl)cc1N1CCCC1=O	1.5	-14.4	-0.1	9.7
CCCCNc1cc(N2CCN(CCO)CC2)c2noc3c2c1C(=O)c1ccccc1-3	-0.8	19.6	-0.4	53.8*
NC(=O)c1ccc2c(c1)CC(c1nc3ccc(-c4ccnc(N)n4)cc3[nH]1)CO2 (configuration not stated)	-0.1	1.3	1.0	31.3
Cc1ccsc1-c1nc(CSCC(=O)N2CCCC2)c(C)o1	0.1	46.1*	-0.1	-3.5
COc1ccc(N2CCN(C(=O)CCl)CC2)cc1	-1.3	49.1*	0.6	7.8
CCCn1c(=NC(=O)c2cccs2)c(C(=O)OCC)cc2c(=O)n3ccccc3nc21	0.1	4.0	-0.1	7.5
COc1cccc(-c2nnc3sc(CN4CCCCC4)cn23)c1	-0.7	48.5*	-0.1	0.0
CN1CCCN(Cc2ccccc2F)CC1	0.5	-0.5	-0.2	11.5
c1ccc(Nc2c(-c3ccccn3)nc3ccccn23)cc1	0.2	29.8	-0.4	29.6
